HCMV inh: qHTS Assay for inhibitors of the human cytomegalovirus (HCMV); HFF cells, HCMV-luciferase reporter, 72 h; active compounds read low; activity change, negative = inhibition, % at 57.5 µM; actives 4.5% (n = 410,000); AID 1259415, 2018; in the data active means activity change below about -60%; inconclusive means no clear call, values can overlap the other calls; inactive means above about -39%
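Two-dose cell screen: HFF monolayers treated with compounds and infected with luciferase-expressing HCMV at 1 PFU/cell, 72 h at 37C, then lysed for luciferase measurement.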
MARV entry inh: qHTS for inhibitors of binding or entry into cells for Marburg Virus; AID 540276, 2011; Marburg virus pseudotyped entry inhibition, cell reporter; Potency, µM (titrated, usually from 37.8 µM), usual class: inhibitors; actives 1.8% (n = 300,000); calls by dose curve; tested in HEK293 cells
VACV Venus inh: qHTS for Stage-Specific Inhibitors of Vaccinia Orthopoxvirus: Venus Reporter Primary qHTS; Vaccinia virus Venus reporter expression, fluorescence; Potency, µM (highest dose often 36.5 µM), most hits filed as inhibitors; actives 0.46% (n = 330,000); AID 720580, 2013; calls by dose curve; tested in A549 cells; further: nearly all actives have a fitted effect of over 30% in size
Vaccinia mCherry: qHTS for Stage-Specific Inhibitors of Vaccinia Orthopoxvirus: mCherry Reporter Primary qHTS | actives 0.63% (n = 310,000) | Vaccinia virus mCherry reporter infection, fluorescence | Potency, µM (doses to about 36.5 µM), most hits filed as inhibitors; calls by dose curve; tested in A549 cells; further: nearly all actives have a fitted effect of over 35% in size
FMDV antiviral: High Throughput Screening for Foot and Mouth Disease Virus Antivirals. FMDV antiviral cell-based qHTS. Potency, µM (titrated, usually from 57.9 µM), usual class: inhibitors. actives 1.2% (n = 410,000); calls by dose curve; tested in HEK293T cells; further: read-out not given here; nearly all actives have a fitted effect of over 45% in size
LASV entry inh: qHTS for Inhibitors of binding or entry into cells for Lassa Virus | Potency, µM (highest dose often 37.9 µM), most hits filed as inhibitors | Lassa virus pseudotype entry inhibition, cell reporter | AID 540256, 2011 | actives 1.2% (n = 300,000); calls by dose curve; tested in HEK293 cells; further: nearly all actives have a fitted effect of over 50% in size
A number is an active result; . = inactive; ? = inconclusive; / = no result given; [ ] = dose if it differs, or a comment. This is a sample that favours compounds with a hit; in the whole collection about 6.5% have one here.

SMILES | HCMV inh | MARV entry inh | VACV Venus inh | Vaccinia mCherry | FMDV antiviral | LASV entry inh
Cc1ccccc1OCC(=O)Nc1nc(-c2ccncc2)cs1 | . | ? | . | . | 28µM | .
Cc1cc(Nc2ccc(F)cc2)nc(-n2nc(C)cc2C)n1 | -83 | / | .[7.34 µM] | .[7.34 µM] | . | .
CNc1nc(-c2ccc(S(=O)(=O)N3CCCCC3)cc2)cs1 | . | / | / | / | . | /
O=C(COc1ccc(Cl)cc1Cl)N/N=C1\CCCc2ccccc21 | . | . | . | . | . | .
Cc1ccc2c(c1)-c1cc(C)nn1C(c1cc(Br)ccc1O)N2 (stereo unspecified) | . | . | . | . | . | .
CC(=O)Nc1nc(-c2ccc3c(c2)CCN3C(=O)C2CC2)c(C)s1 | -98 | ? | . | . | . | .
Cc1ccc(-c2csc(NC(=O)CSc3nnc4c(n3)[nH]c3ccccc34)n2)cc1 | . | ? | ? | ? | ? | 3.2µM
O=C(C1CCCCC1)N(Cc1cccnc1)c1nc2ccc(Cl)cc2s1 | . | / | . | . | . | .
Cc1ccccc1CN1CCCN(CC(=O)Nc2ccc(F)cc2)S1(=O)=O | . | / | . | . | . | .
O=C(CSc1n[nH]c(-c2ccccc2)n1)Nc1ncccn1 | ? | . | . | . | . | .
CCn1nnc2cc(C(=O)Nc3cc(C)ccc3C)ccc21 | . | / | . | . | . | .
CCO[C@@H]1OC(C(N)=O)=C[C@H](c2ccc3c(c2)OCO3)[C@H]1CCCO | -95 | / | . | . | . | /
C[C@H]1[C@@H](NC(=O)NCCCc2ccccc2)CC[C@@]23CCCN2C(=O)CCC[C@@H]13 | . | / | / | / | / | /
C[C@@H]1CN(C2CCN(C(=O)c3ccccc3Cl)CC2)C[C@H](C)O1 | / | . | / | / | / | /
Cc1ccc(S(=O)(=O)N[C@@H]2COC(=O)[C@@H](C)COC(=O)C/C=C/[C@H]2C)cc1 | / | . | / | / | / | /
C=CCCN1C(=O)NC(c2ccccc2)C(C(=O)OC)=C1C (stereo unspecified) | / | . | / | / | / | /
COc1ccc(NC(=O)N2c3ccc(OC)cc3[C@@H](NCc3cnc[nH]3)[C@H](C)[C@H]2c2ccccc2)cc1 | . | / | / | / | / | /
COc1ccc(CN(C(=O)c2snc(C(N)=O)c2N)C(C(=O)NC2CCCC2)c2ccc(OC)c(OC)c2)cc1 (stereo unspecified) | ? | . | . | . | . | .
Cn1ccc2c(-c3ccc(F)cc3F)cc3c(c21)C1CCC3O1 (stereo unspecified) | / | / | / | / | / | .
Cc1ccc(C(=O)Nc2c(C(=O)Nc3ccc(C)c(C)c3)sc3nc(C)cc(C)c23)cc1 | -106.9 | ? | ? | ? | . | .
O=C(Nc1ccc(N2CCOCC2)c(S(=O)(=O)Nc2ccccc2Cl)c1)c1ccc(F)cc1 | . | ? | . | . | . | ?
Cn1ncc2c(Nc3cccc(Cl)c3)nc(Nc3cccc(Cl)c3)nc21 | -66 | ? | . | ? | . | .
COC(=O)c1ccccc1NC(=O)CN1CCOCC1 | . | . | / | / | . | .
COc1ccc(OC)c(CN2CCCC(c3nc(C)ncc3-c3ccc(F)cc3)C2)c1 (stereo unspecified) | / | / | . | . | . | /
OC(COc1ccccc1)CN(Cc1ccccc1)CC(O)COc1ccccc1 (stereo unspecified) | . | / | ? | ? | . | /
SMILES | HCMV inh | MARV entry inh | VACV Venus inh | Vaccinia mCherry | FMDV antiviral | LASV entry inh
CN(C)c1ccc(N=Nc2ccc(C(=O)O)cc2)cc1 | . | 2.8µM | . | . | 11µM | 7.1µM
CC(Cc1ccccc1Sc1ccc(O)cc1)N(C)C (stereo unspecified) | / | ? | . | .[1.46 µM] | . | .
O=C(NCc1ccco1)c1ccc(S(=O)(=O)N2CCCc3ccccc32)cc1 | . | ? | . | . | . | 16µM
Cc1ccc(-c2[nH]ncc2/C=N/n2c(COc3ccccc3)nc3ccccc3c2=O)cc1 | -77.9 | ? | ? | . | . | ?
CC1(C)CC(C(CC(=O)O)c2ccccc2)CCO1 (stereo unspecified) | . | . | . | . | / | .
CC(C)C(=O)N[C@H]1CCCN1C(=O)/C=C\c1ccccc1 | / | . | / | / | / | /
CC(C)NC(=O)c1csc(C(O)c2cccc(N(C)C)c2)n1 (stereo unspecified) | -75 | / | / | / | / | /
CC(C)N1CC=C(c2c[nH]c3ccccc23)CC1 | -67 | . | ? | / | ? | ?
Cc1nc2cc(NC(=O)Nc3nccs3)ccc2n1C | . | ? | . | . | / | 13µM
Cc1ccc(NC(=O)COc2ccccc2CNC(C)(C)CC(C)(C)C)cc1 | -65 | . | / | / | . | /
O=[N+]([O-])c1ccc(/C=N/Nc2ccnc3cc(Cl)ccc23)o1 | -66 | ? | ? | 16µM | . | .
CCCCCCCCNc1ncnc2ccccc12 | / | ? | ? | ? | . | ?
COc1ccc(C(=O)Nc2ccc(N3CCCC3)cc2)cc1 | . | . | . | . | . | .
Cc1ccc(-c2nn3c(C)nnc3s2)cc1NC(=O)c1ccc(-c2ccc(Cl)cc2Cl)o1 | -74 | 15µM | / | / | . | ?
CCN1CCN(c2cc(N3CCc4ccccc4C3)c(F)cc2[N+](=O)[O-])CC1 | . | 14µM | ? | . | . | ?
COC(=O)N[C@@H](c1ccc(Br)cc1)C(C(=O)OC)C(=O)OC | / | ? | / | / | / | .
CN1CCN(C(=O)c2ccc3c(c2)NC(=O)/C(=C/c2ccccc2)S3)CC1 | -69 | / | / | / | . | /
C[C@H](CO)N1C[C@H](C)[C@H](CN(C)S(=O)(=O)c2cccs2)Oc2ncc(Br)cc2C1=O | . | / | / | / | / | /
CCN1C[C@@]2(COC)C3[C@@H](OC)C4[C@@H]1C3([C@@H]1C[C@@]3(O)[C@H](OC(=O)c5ccccc5)[C@@H]1[C@]4(OC(C)=O)[C@@H](O)[C@@H]3OC)[C@H](OC)C[C@H]2O | / | . | / | / | / | /
Cc1ccccc1C(=O)N[C@H](C(=O)N1CCC[C@H]1C(=O)NCc1ccccc1)c1ccccc1 | . | / | / | / | / | /
C=C1C=C(C(F)F)n2ncc(C(=O)Nc3cccc(CC)c3)c2N1 | / | / | . | . | / | /
c1ccc2nc3ccccc3cc2c1 | / | / | . | . | / | /
CC1=NN(c2cccc(C(=O)O)c2)C(=O)/C1=C\C=C/c1ccccc1 | . | ? | . | . | 10µM | ?
Cc1cc(/C=N/n2c(COc3ccccc3)nc3ccccc3c2=O)c(O)c([N+](=O)[O-])c1 | -62.9 | ? | ? | 28.2µM | . | ?
CCn1c2ccccc2c2cnc(N=CN(C)C)c(C#N)c21 | -70 | ? | . | / | ? | .
COc1ccc(/C(O)=C2\C(=O)C(=O)N(CCN3CCOCC3)[C@H]2c2ccccn2)cc1 | / | . | / | / | / | /
O=C1[C@H](Cc2ccccc2)NC/C=C\C[C@H](c2ccc(Cl)cc2)N1Cc1ccc(Cl)cc1 | / | / | . | . | / | /
